Results on 24 molecules are retold here after PubChem BioAssay AID1032 (The Scripps Research Institute Molecular Screening Center, 2008).

Hit rate of the full screen: of about 200,000 compounds, about 670 (0.34%) were called active. The list comes from a sample in which actives are over-represented; it also holds similar structures and randomly drawn compounds. Values without a mark were called inactive. Rule as the data show it: active = activation above about 22%; inactive = the rest.

Peroxisome proliferator-activated receptor gamma (Homo sapiens), sequence (P37231 whole entry, looked up, the tested form may be a part): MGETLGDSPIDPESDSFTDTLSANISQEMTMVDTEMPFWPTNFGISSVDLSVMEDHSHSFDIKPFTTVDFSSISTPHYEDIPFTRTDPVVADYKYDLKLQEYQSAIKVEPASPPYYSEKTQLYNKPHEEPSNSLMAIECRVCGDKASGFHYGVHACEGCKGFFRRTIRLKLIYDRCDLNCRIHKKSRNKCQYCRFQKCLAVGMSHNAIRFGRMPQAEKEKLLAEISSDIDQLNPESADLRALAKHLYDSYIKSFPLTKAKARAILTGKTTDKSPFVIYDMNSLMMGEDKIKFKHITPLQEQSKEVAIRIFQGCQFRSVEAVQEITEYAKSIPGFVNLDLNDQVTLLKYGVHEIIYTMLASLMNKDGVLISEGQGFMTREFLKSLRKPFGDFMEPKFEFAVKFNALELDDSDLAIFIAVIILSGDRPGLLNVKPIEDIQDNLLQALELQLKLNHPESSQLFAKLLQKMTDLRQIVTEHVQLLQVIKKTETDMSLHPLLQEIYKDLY

This assay addresses Peroxisome proliferator-activated receptor gamma (Homo sapiens) (UniProt P37231). Nature of the assay: agonists of PPARg-SRC-2 recruitment, primary screen, biochemical, HTS (AID 1032).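 Also: 0% = vehicle and 100% = reference agonist.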 The following applies: PPARgamma LBD-SRC-2 recruitment, at 8 µM, hits give high values.
`COCCn1c(SCC(=O)Nc2ccc3c(c2)CCC3)nc2ccccc2c1=O`: the activation was -3.24%.

In the case of `COc1ccc(/C(O)=C2/C(=O)C(=O)N(c3nc(C)c(C)s3)C2c2ccco2)cc1` (centres undefined), the activation is 22.7% (active).

In the case of `Cc1n[nH]c(=S)n1/N=C/c1ccc(Br)o1`, the activation is 6.61%.

As to `CC1CC(C)CN(C(=O)CSc2ccsc2[N+](=O)[O-])C1` (centres undefined), the activation is 0.24%.

Consider `O=C(CN(C(=O)c1csnn1)c1cccc(F)c1)NCc1ccc(F)cc1`, for which the activation was -2.69%.

Turning to `Cn1c(=O)cc(SCC(=O)N2CCCC2)c2cc(Cl)ccc21`, the activation was 61.1% (active).

Turning to `CCN(CC)N=Nc1cccc(NC(C)=O)c1`, the activation is 6.74%.

For `Cc1nc(-c2ccccc2)sc1C(=O)/C=C/c1ccccc1`, the activation was 13.4%.

Take `Oc1cccc2ccc(/C=C/c3ccc(Br)s3)nc12`: the activation was -1.88%.

Consider `Cc1c(-c2ccccc2)nc(N)c(C#N)c1-c1cccs1`, for which the activation is 6.63%.

In the case of `CC(=O)c1ccc(-n2nnnc2SCC(=O)N2CCN(C(=O)c3ccco3)CC2)cc1`, the activation was -5.53%.

On to `C#CCOCCOCCOCCNc1nc(N2CCN(C(=O)C(Cc3ccc(O)cc3)n3cc(C(N)CC(C)C)nn3)CC2)nc(N2CCN(C(=O)C(Cc3ccc(O)cc3)n3cc(C(N)C(C)CC)nn3)CC2)n1` (centres undefined), for which the activation is -8.91%.

For the molecule `Cc1ccc(C(=O)COC(=O)CCN2C(=O)C3C4CC(C(Br)C4Br)C3C2=O)cc1` (centres undefined), the activation was 3.47%.

For `COC(=O)c1[nH]c2ccc(Br)cc2c1NC(=O)Oc1ccccc1`, the activation was 30% (active).

For the molecule `COC(=O)c1[nH]c2ccccc2c1NC(=O)CN1CCCc2ccccc21`, the activation was -0.25%.

In the case of `CCOC(=O)C1CCN(C(=O)Cn2cc(C#N)c3ccccc32)CC1`, the activation was 3.64%.

Consider `Cc1ccc(NC(=O)CCOc2ccccc2)cc1S(=O)(=O)Nc1ccccc1Cl`, for which the activation is 3.41%.

`Cn1c(-c2sc3cc(C(F)(F)F)cnc3c2-c2ccccc2)n[nH]c1=S`: the activation is 49.1% (active).

Turning to `O=C1c2cccc(OCC(=O)N3N=C(c4cccs4)CC3c3ccc(F)cc3)c2CCN1Cc1ccccc1` (centres undefined), the activation is 0.84%.

In the case of `CCc1cccc(OC2OC(CO)C(O)C(O)C2NC(C)=O)c1` (centres undefined), the activation was 9.45%.

`O=c1oc(/C=C/c2ccccc2)nc2ccccc12`: the activation is -0.23%.

As to `O=C(/C=C/Nc1ccccc1OC(F)(F)F)C(F)(F)F`, the activation is 1.89%.

Consider `COC(=O)Cn1c(=NC(=O)c2cc(OC)c(OC)c(OC)c2)sc2cc(OC)ccc21`, for which the activation was -0.43%.

`COC(=O)CSc1nccc(-c2cccs2)n1`: the activation is 0.01%.
